# The list is not random: actives were taken first. Their share in the collection is about 11%.
# Vaccinia mCherry = qHTS for Stage-Specific Inhibitors of Vaccinia Orthopoxvirus: mCherry Reporter Primary qHTS. AID 720579, 2013. 310,000 tested, 0.63% active. Potency, µM (series often up to 36.5 µM), inactives show top-dose activity change, negative = inhibition, hits mostly inhibitors. Vaccinia virus mCherry reporter infection, fluorescence; calls by dose curve; tested in A549 cells; also: % is scaled to controls: 0 for no effect and ±100 for the full control effect; nearly all actives have a fitted effect of over 35% in size
# Pf growth 96h = Primary qHTS for delayed death inhibitors of the malarial parasite plastid, 96 hour incubation; P. falciparum luciferase reporter growth, 96 h; 320,000 tested, 6.9% active; Potency, µM (titrated, usually from 28.7 µM), for inactives: at the top dose activity change, negative = inhibition, hits mostly inhibitors; also: % is scaled to controls: 0 for no effect and ±100 for the full control effect
#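 Two parasite generations (96 h, 37 C, 5% CO2) of compound exposure in infected erythrocytes (0.05% parasitemia, 2% hematocrit). Luciferase-reporter P. falciparum; decreased luminescence indicates inhibited growth, aimed at apicoplast-acting delayed death.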
# Pf growth 48h = Primary qHTS for delayed death inhibitors of the malarial parasite plastid, 48 hour incubation | Potency, µM (top dose mostly 28.7 µM), without a hit: at the highest dose activity change, negative = inhibition, most hits filed as inhibitors | 310,000 tested, 5.9% active | P. falciparum luciferase growth in erythrocytes, 48 h; also: % is scaled to controls: 0 for no effect and ±100 for the full control effect
#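 Luminescence readout; reporter = integrated firefly luciferase in P. falciparum. RBC culture at 2% hematocrit, 0.1% parasitemia final, 37 C/5% CO2; decreased signal taken as growth inhibition.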
# NS1 function inh = qHTS Assay for Inhibitors of Influenza NS1 Protein Function; AID 2326, 2010; 270,000 tested, 0.4% active; Potency, µM (highest dose often 46.1 µM), inactives show at the highest dose activity, positive = more growth; calls by dose curve; also: actives are rising curves; nearly all actives have a fitted effect of over 50% in size
#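 Read-out: OD600 growth recovery of NS1-expressing budding yeast. Cells grown overnight at 30C in -URA glucose medium, washed, resuspended and diluted 1:100 in 2% galactose assay medium, pH 6.0. Same strain lacking NS1 served as positive control.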
# Vaccinia Venus = qHTS for Stage-Specific Inhibitors of Vaccinia Orthopoxvirus: Venus Reporter Primary qHTS | AID 720580, 2013 | Potency, µM (series often up to 36.5 µM), inactives show at the highest dose activity change, negative = inhibition, most hits filed as inhibitors | 330,000 tested, 0.46% active | Vaccinia virus Venus reporter expression, fluorescence; calls by dose curve; tested in A549 cells; also: % is scaled to controls: 0 for no effect and ±100 for the full control effect; nearly all actives have a fitted effect of over 30% in size
# HCV inhibitor = qHTS Assay for Inhibitors of Hepatitis C Virus (HCV). AID 651820, 2012. Huh7.5.1 HCVcc-Cre infection, luciferase reporter, 44 h. Potency, µM (series often up to 41.8 µM), inactives show at the top dose activity change, negative = inhibition, hits mostly inhibitors. 340,000 tested, 3.4% active; also: % is scaled to controls: 0 for no effect and ±100 for the full control effect
#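 Infectious HCV cell culture screen: compound-treated cells (1,000/well, pre-plated 4 h) are infected with HCVcc-Cre at roughly 0.5 moi and grown 44 h. Infection is quantified by luciferase signal after 15 min substrate incubation at room temperature.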
# * = called active by the depositor; i = inactive; ? = inconclusive; nt = no result given; [ ] = remark or other dose. Unless noted, calls follow the shape of the dose curve; as a rule, active = well fitted inhibition curve with a large enough effect; inconclusive = small, poorly fitted or top-dose-only effect, or another doubt; inactive = no such curve, though single readings can be large or run the other way. Potency is read from the fitted curve at half-maximal effect.
SMILES,Vaccinia mCherry,Pf growth 96h,Pf growth 48h,NS1 function inh,Vaccinia Venus,HCV inhibitor
O=C(CSc1nc2ccccc2c(=O)n1CC1CCCO1)N1CCN(c2ccccc2)CC1 (configuration not stated),nt,nt,nt,-2%,nt,0%
CC1(C)Cc2c(sc3[nH]c(=S)n(Cc4ccco4)c(=O)c23)CO1,-2%,2.6µM*,-7%,5%,-26%,13%
N#Cc1ccc(COC(=O)CSc2nnc(C3CCCCC3)n2N)cc1,nt,5%,0%,4%,nt,4%
COc1cc(/C=C/C(=O)OCC(=O)NCC2CCCCC2)ccc1O,-24%,-28%,?,nt,-15%,3%
COc1cc(N(C)C)ccc1C=c1c2ccccc2n2c1cc(-c1ccccc1)[n+]2C,-22%,nt,nt,nt,-10%,10µM*
Cc1ccc(C(=O)NNc2cc(N3CCCC3)nc(N3CCCC3)n2)cc1,nt,-8%,4.7µM*,-8%,nt,?
COC(=O)c1c(C)[nH]c(O)c1C=Nc1ccc(Oc2ccccc2)cc1,-28%,16%,48%,nt,-3%,-8%
O=C(N/N=C/c1ccccc1F)C(=O)N1CCCCCC1,-13%,?,31%,-16%,3%,5%
COc1cc(OC)cc(C(=O)NNC(=O)CCNS(=O)(=O)c2ccc(C)c(C)c2)c1,-5%,0%,14%,nt,-19%,-2%
COc1ccc(NC2CCCN(C(=O)c3c(C)noc3C)C2)cc1 (configuration not stated),nt,1.9µM*,?,3%,nt,31%
COc1cc2c(cc1NC(=O)COC(=O)Cn1cnc3ccccc31)oc1ccccc12,-25%,-2%,63%,-55%,-15%,2.2µM*
C=CCSc1cc(C)nc2c(-c3ccccc3)c(C)nn12,7%[7.34 µM],10µM*,?,3%,1%[7.34 µM],?
CCOC(=O)CSc1nc2c(c(=O)[nH]c(=O)n2C)n1Cc1ccccc1,nt,?,-30%,14%,nt,2.8µM*
Cc1ccccc1C(=O)N1CCC(C(=O)N(C)CCOc2ccccc2)CC1,i,-10%,?,-4%,-13%,nt
CCC(C(=O)NCc1ccccc1Cl)n1nc(C)c2sc3ccccc3c2c1=O (configuration not stated),-9%,nt,nt,nt,-9%,nt
CC1=CC(=C2C=CC(=O)C=C2)C=C(C)N1C,nt,1.9µM*,7.4µM*,-4%,nt,nt
COc1cc(CC(=O)O)c(C(C)=O)cc1OC,i,3.7µM*,7%,10%,-18%,20%
CCN(c1cc(C)cc(C)c1)S(=O)(=O)c1nnc(NC(=O)c2ccco2)s1,-2%,12µM*,-12%,-17%,2%,6%
COc1cccc(N2CCN(c3ncnc4c3c(-c3ccccc3)cn4-c3cccc(C(F)(F)F)c3)CC2)c1,-9%,nt,nt,nt,-6%,nt
CCN(CC)CCCN(Cc1cc2cc3c(cc2[nH]c1=O)OCO3)C(=O)Nc1ccccc1OC,-5%,10µM*,?,0%,-20%,3%
Cc1cccn2c(=O)c3cc(C(=O)NCCN4CCOCC4)c(=N)n(Cc4ccc(F)cc4)c3nc12,-4%,3.7µM*,?,6%,-14%,?
O=C1CC(N2CCN(Cc3ccc(Cl)cc3)CC2)C(=O)N1CCc1ccccc1 (configuration not stated),i,-16%,-4%,-3%,-5%,?
C/C(=N/NC(=O)c1ccoc1C)c1cccc(NC(=O)C(F)(F)F)c1,i,58%,71%,-3%,-11%,-6%
O=C(NCCCCCc1nc2ccccc2[nH]1)c1ccccc1Cl,nt,?,?,10%,nt,-3%
COc1ccc(CNC(=O)CSc2nc3ccsc3c(=O)n2Cc2ccccc2Cl)cc1,15%,nt,nt,nt,12%,nt
SMILES,Vaccinia mCherry,Pf growth 96h,Pf growth 48h,NS1 function inh,Vaccinia Venus,HCV inhibitor
CC(CC(=O)NCc1ccco1)S(=O)(=O)c1ccc2c(c1)CCN2C(=O)C1CC1 (configuration not stated),i[7.34 µM],8.3µM*,-6%,-6%,-15%[7.34 µM],-8%
CCCCn1cnc2c1c(=O)n(CC(=O)c1cc(C)n(C)c1C)c(=O)n2CC(C)C,nt,12µM*,nt,-2%,-27%,0%
Fc1ccc(NC(=S)N2CCN(C/C=C/c3ccccc3)CC2)c(F)c1,?,14%,?,-3%,?,?
Cn1c(=O)c2c(nc(CN3CCN(Cc4ccccc4)CC3)n2Cc2ccc(F)cc2)n(C)c1=O,3%,?,7.4µM*,-2%,-3%,-2%
CCN1CCN(C(=O)c2ccccc2N(Cc2ccccc2)S(C)(=O)=O)CC1,nt,2%,nt,-15%,nt,11%
CCOC(=O)C1=C(C)N(CCCC(=O)O)C(=O)NC1c1cccc(OC)c1 (configuration not stated),i,nt,nt,nt,-4%,6%
CC(Sc1ncnc2sccc12)C(=O)Nc1ccc(C(N)=O)cc1 (configuration not stated),nt,-17%,-12%,nt,nt,0%
CCN(CC)c1ccc2c(C)c(-c3ccc(N)cc3)c(=O)oc2c1,nt,?,?,22%,-27%,8.9µM*
O=c1[nH]c2ccccc2n1CCCN1CCCCC1,-5%,?,-12%,0%,-10%,5%
CCCCNC(=O)C1=C(N)C(C(=O)Nc2ccc(C)c(S(=O)(=O)N3CCCCC3)c2)SC1=Nc1ccc(C)cc1C (configuration not stated),i,10µM*,nt,?,-11%,27%
CCn1c(C)c(C)c2cc(C(=O)NCCc3ccco3)ccc21,nt,16%,?,-8%,nt,16µM*
O=S(=O)(c1ccc2c(c1)OCCO2)N1CCN(c2nc(-c3cccs3)nc3ccccc23)CC1,-1%,nt,nt,nt,-10%,nt
Cc1cc(C(=O)N(C)CC(=O)Nc2ccc(F)c(F)c2F)no1,nt,27%,44%,10%,nt,14%
CCOC(=O)C1CCN(C(=O)CN2C(=O)COc3ccc(C(C)(C)C)cc32)CC1,nt,10µM*,-18%,-4%,nt,-2%
CS(=O)(=O)c1ccc(C(=O)Nc2ccccc2N2CCOCC2)c(Cl)c1,i,-15%,15%,nt,-2%,-10%
O=C(/C=C/c1ccc(Cl)cc1)N1CCN(c2ccc([N+](=O)[O-])c(N3CCOCC3)c2)CC1,i,10µM*,?,5%,-12%,7.9µM*
Cc1c(NC(=O)C(C)OC(=O)c2sc3ccccc3c2Cl)c(=O)n(-c2ccccc2)n1C (configuration not stated),-23%,23%,4%,8%,-19%,24%
COc1cc2c(cc1NC(=O)CSc1nnnn1-c1ccccc1)oc1ccccc12,nt,?,4%,-33%,-7%,-6%
O=C(c1cc([N+](=O)[O-])ccc1N1CCOCC1)N1CCN(S(=O)(=O)c2cc(Cl)ccc2Cl)CC1,i,?,10µM*,nt,-14%,3%
O=C1C(Cl)=C(NCCCN2CCOCC2)C(=O)c2ccccc21,-11%,nt,nt,nt,23%,10µM*
O=C(CCC(=O)Nc1ccccc1)N/N=C/c1cccnc1,nt,5.2µM*,7%,9%,nt,5%

# Assay outcomes deposited in PubChem BioAssay by National Center for Advancing Translational Sciences (NCATS).
